Data taken from PubChem BioAssay (NCATS).
“And” between values parts separate entries of the source, which are not always exact repeats. Equal entries are not always repeated. Results filed as inconclusive are left out. For part of these data: Entries with a potency or affinity are not part of this list. The source made the active and inactive calls.

Columns and labels:
[1] = qHTS for compounds that reverse cellular toxicity of Amyloid beta (A-beta) peptide in yeast: LOPAC Validation Assay (AID 720559);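 note: plate controls were DMSO for no effect and equimolar ferric chloride plus clioquinol rescue for full effect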
In short: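 Activity is expressed relative to DMSO and an equimolar ferric chloride/clioquinol mix. Compounds were pinned into medium with A-beta-expressing yeast, grown 48 hr at 30 C, then read by absorbance at 600 nm.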

[2] = qHTS for Activators of Parkin Expression: LOPAC Validation Assay (FLuc Reporter) (AID 720573;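 note: 0% = DMSO and 100% = positive control compounds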)
In short: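 A neuronal cell line harbouring FLuc and NLuc reporters behind the Parkin promoter was exposed to compounds for 24 h. Firefly luciferase signal, measured after 10 min with detection reagent, was scaled to DMSO and positive-control wells.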

[3] = biological target: T1, Hexokinase-4 (Homo sapiens) + Glucokinase regulatory protein (Homo sapiens) (UniProt P35557+Q14397); assay: qHTS assay for inhibitors of recombinant human GCK-GKRP interaction: Diaphorase-coupled assay (AID 743205)
T1 sequence (P35557 whole entry, looked up): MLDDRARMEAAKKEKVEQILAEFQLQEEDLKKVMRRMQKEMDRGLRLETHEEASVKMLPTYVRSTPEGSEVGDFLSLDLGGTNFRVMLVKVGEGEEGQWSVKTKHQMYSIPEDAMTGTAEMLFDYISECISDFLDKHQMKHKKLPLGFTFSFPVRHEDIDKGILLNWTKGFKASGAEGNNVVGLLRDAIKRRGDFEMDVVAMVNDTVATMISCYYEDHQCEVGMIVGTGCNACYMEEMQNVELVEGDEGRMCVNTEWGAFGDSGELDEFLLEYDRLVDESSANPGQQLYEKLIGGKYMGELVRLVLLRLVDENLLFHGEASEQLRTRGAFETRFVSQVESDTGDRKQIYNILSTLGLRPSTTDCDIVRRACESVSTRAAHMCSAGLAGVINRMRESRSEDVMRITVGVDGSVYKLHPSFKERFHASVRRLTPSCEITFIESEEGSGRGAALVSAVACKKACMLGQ
T1 sequence (Q14397 whole entry, looked up): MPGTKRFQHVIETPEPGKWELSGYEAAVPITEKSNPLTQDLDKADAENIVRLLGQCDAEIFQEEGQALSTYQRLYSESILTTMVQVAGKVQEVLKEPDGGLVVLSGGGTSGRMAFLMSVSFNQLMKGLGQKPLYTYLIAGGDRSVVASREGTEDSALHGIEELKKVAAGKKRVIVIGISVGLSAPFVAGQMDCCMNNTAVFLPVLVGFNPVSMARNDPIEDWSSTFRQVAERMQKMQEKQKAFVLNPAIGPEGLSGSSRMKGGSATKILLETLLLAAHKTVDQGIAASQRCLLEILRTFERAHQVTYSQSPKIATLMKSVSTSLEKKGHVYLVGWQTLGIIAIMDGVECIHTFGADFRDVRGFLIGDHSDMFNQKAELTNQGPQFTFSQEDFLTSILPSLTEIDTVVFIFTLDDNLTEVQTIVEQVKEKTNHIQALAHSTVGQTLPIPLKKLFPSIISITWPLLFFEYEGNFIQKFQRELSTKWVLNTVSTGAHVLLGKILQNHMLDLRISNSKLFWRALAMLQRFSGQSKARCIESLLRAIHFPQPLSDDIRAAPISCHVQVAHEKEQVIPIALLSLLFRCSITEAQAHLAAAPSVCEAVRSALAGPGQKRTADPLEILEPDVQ
In short: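 Inhibitors of the GCK–GKRP complex relieve GKRP suppression of GCK, detected through a G6PDH–diaphorase cascade reducing resazurin. Human GST-GCK and FLAG-GKRP are used at 10 nM with 5 mM glucose and 0.4 mM ATP.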

[4] = biological target: T1, Hexokinase-4 (Homo sapiens) + Glucokinase regulatory protein (Homo sapiens); assay: qHTS assay for inhibitors of recombinant human GCK-GKRP interaction: ADP-Glo assay (AID 743206);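 note: plate controls were DMSO plus enzyme for no effect and no enzyme for full effect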
In short: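 Pin-transferred compounds meet a 15 nM GST-GCK/15 nM FLAG-GKRP/2 uM S6P mix (dispense concentrations). ATP is then added to 0.4 mM final with 5 mM glucose, and the reaction runs 60 min at room temperature. ADP is quantified luminescently.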

[5] = biological target: T1, Hexokinase-4 (Homo sapiens) + Glucokinase regulatory protein (Homo sapiens); assay: qHTS assay for inhibitors of recombinant human GCK-GKRP interaction: HTRF assay (AID 743207);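 note: 0% = DMSO with GCK present and -100% = DMSO wells lacking GCK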
In short: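 Steps: dispense GCK–GKRP complex (5 nM each, GST- and FLAG-tagged) with 2 uM S6P; pin in compounds; add XL665/Eu-cryptate-labelled antibodies; incubate 60 min at room temperature; read time-resolved FRET at 665 and 615 nm.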

[6] = qHTS Assay for Identifying Gametocytocidal Compounds (AID 743244); note: potency is the fitted concentration of half-maximal effect;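 for max response: % is set by controls: 0 for no effect and ±100 for the full control effect; actives lower the fluorescent signal which means gametocytes are killed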; conditions: P. falciparum 3D7 stage III-V gametocytes, alamarBlue, 72 h; max response: stronger effect = lower value
In short: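 Stage III–V gametocytes of P. falciparum 3D7 were seeded at 20,000 cells/well onto pre-dispensed compounds. After 72 h, 37 °C, 5% CO2, alamarBlue was added for another 24 h.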

[7] = Ebola virus entry assay, green fluorescence channel
[8] = qHTS assay for small molecule agonists of the antioxidant response element (ARE) signaling pathway measured by Nrf2-dependant transcriptional activity (AID 720636; active = well fitted curve in the direction sought with a large enough effect in the repeat runs; an effect the other way counts as inactive or inconclusive; note: % of control where 0% means no effect)
In short: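 ARE-luc HepG2 cells carrying an Nrf2-responsive luciferase reporter were plated in medium with 1% dialyzed FBS, left 6 hr at 37 C to attach, then exposed to compound for 16 hr. Luciferase luminescence was read after ONE-Glo addition.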

[9] = qHTS assay for small molecule agonists of the antioxidant response element (ARE) signaling pathway measured by Nrf2-dependant transcriptional activity - cell viability counter screen (AID 720653; active = well fitted curve in the direction sought with a large enough effect in the repeat runs; an effect the other way counts as inactive or inconclusive; note: % is set by controls: 0 for no effect and ±100 for the full control effect); conditions: ARE-bla HepG2 viability, CellTiter-Glo ATP luminescence, 16 h; max response: stronger effect = lower value
In short: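 ARE-bla HepG2 cells treated with compounds for 16 h at 37C; this counter screen measures viability as intracellular ATP by CellTiter-Glo luminescence after 30 min at room temperature.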

[10] = qHTS assay for cell viability of HEK293 cells (AID 743288); conditions: ATP luminescence (CellTiter-Glo), 18 h; max response: stronger effect = lower value; note: % is set by controls: 0 for no effect and ±100 for the full control effect; nearly all actives have a fitted effect of over 50% in size
In short: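 Quantitative high-throughput screen: compounds were pinned onto parental HEK293 cells (2,000 per well) after a minimum 5 h settling at 37 C, incubated 18 h at 37 C, and intracellular ATP measured by luciferase luminescence.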

[11] = qHTS assay for cell viability of the p53RE-bla HCT-116 cell line (AID 743292); note: % is set by controls: 0 for no effect and ±100 for the full control effect; nearly all actives have a fitted effect of over 55% in size
In short: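 CellSensor p53RE-bla HCT-116 cells, 4,000/well, preincubated 5 h at 37 C, then exposed to compounds in DMSO for 16 h at 37 C. Viability read as CellTiter-Glo luminescence (intracellular ATP) after 30 min at room temperature.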

[12] = qHTS profiling for inhibitors of Plasmodium falciparum (3D7) proliferation (AID 743322);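 note: infected erythrocytes exposed to compound for 72 h before lysis; 100% = DMSO vehicle wells and 0% = 0.29 µM artemisinin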; conditions: P. falciparum 3D7 proliferation; at 28.7 µM (top of the series)
In short: (§1)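 Parasite DNA was quantified by SYBR Green I fluorescence (ex 485, em 535 nm) after overnight lysis in saponin/Triton buffer at room temperature. Cultures at 0.3% parasitemia and 2.5% hematocrit were first exposed to compound for 72 h at 37 C; signals were normalised to artemisinin (0.29 uM) and vehicle wells.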

[13] = qHTS profiling for inhibitors of Plasmodium falciparum (DD2) proliferation (AID 743323; call rule not given here); conditions: lower = more inhibition; at 28.7 µM (top of the series)
In short: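 1536-well qHTS; infected RBCs 0.3% parasitemia/2.5% Hct final; cpd 72 h 37 C 5% CO2; lysis buffer + SYBR Green I, o/n RT dark; FI 485/535; norm. to 0.29 uM artemisinin and DMSO, plate-stack corrected.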

[14] = qHTS profiling for inhibitors of Plasmodium falciparum (HB3) proliferation (AID 743324); conditions: Plasmodium falciparum HB3 blood-stage proliferation; at 28.7 µM (top of the series);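 note: 100% = DMSO vehicle wells and 0% = artemisinin-treated control wells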
In short: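 SYBR Green fluorescence (485 ex/535 em) of lysed cultures, incubated overnight at room temperature in the dark, quantifies parasite DNA. Infected erythrocytes at 0.3% parasitemia and 2.5% hematocrit were exposed 72 h; values normalized to DMSO and 0.29 uM artemisinin controls.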

[15] = qHTS profiling of the MIPE4 collection as inhibitors of Plasmodium falciparum (3D7) proliferation (AID 743344; call rule not given here;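 note: scaled between DMSO vehicle wells and 0.29 µM artemisinin as full inhibition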); conditions: P. falciparum 3D7 in erythrocytes, SYBR Green DNA fluorescence, 72 h; at 28.5 µM (top of the series) unless noted
In short: as §1

[16] = qHTS profiling of the MIPE4 collection as inhibitors of Plasmodium falciparum (DD2) proliferation (AID 743345; call rule not given here); conditions: P. falciparum Dd2 in erythrocytes, SYBR Green DNA, 72 h; at 28.5 µM (top of the series) unless noted
In short: as §1

[17] = qHTS profiling of the MIPE4 collection as inhibitors of Plasmodium falciparum (DD2) proliferation (Rep 2) (AID 743346; call rule not given here); conditions: P. falciparum Dd2 in erythrocytes, SYBR Green DNA, 72 h; at 28.5 µM (top of the series) unless noted
In short: as §1

[18] = qHTS profiling of the MIPE4 collection as inhibitors of Plasmodium falciparum (HB3) proliferation (AID 743347; call rule not given here;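 note: plate controls were DMSO vehicle wells for no effect and artemisinin wells for full effect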); conditions: P. falciparum HB3 in erythrocytes, SYBR Green DNA, 72 h; at 28.5 µM (top of the series) unless noted
In short: as §1

[19] = qHTS assay for small molecule antagonists of the retinoid-related orphan receptor gamma (ROR-gamma) signaling pathway - cell viability counter screen (AID 720652; active = well fitted curve in the direction sought with a large enough effect in the repeat runs; an effect the other way counts as inactive or inconclusive;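 note: CHO reporter cells with doxycycline-induced ROR-gamma expression; compound exposure lasted 16 hr before ATP read; % is set by controls: 0 for no effect and ±100 for the full control effect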)
In short: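 Cytotoxicity counter screen: intracellular ATP (CellTiter-Glo luminescence) measured in the doxycycline-induced CHO RORE-luciferase reporter line after 16 hr compound exposure at 37 C, 5% CO2.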
Throughout, for efficacy: 0% is about no effect.

CC(CCc1ccccc1)NC(C)C(O)c1ccc(O)cc1 (configuration not stated)
inactive: outcome [1] | outcome [2] | outcome [3] | outcome [4] | outcome [5] | max response [6] 2.74% and 19.3% | efficacy [7] 36.4%

CCCN1CCC[C@@H]2Cc3[nH]ncc3C[C@H]21
inactive: outcome [1] | outcome [2] | outcome [3] | outcome [4] | outcome [5] | max response [6] -4.72% and 8.32% and 17.4% | efficacy [7] -15.1%

N#CC(C#N)=Cc1ccc(O)c(O)c1
inactive: outcome [1] | outcome [3] | outcome [4] | outcome [5] | max response [6] 25.4% | efficacy [7] -17.1%

CC(C)(C)CC(C)(C)c1ccc(O)cc1
inactive: Potency [8] | max response [9] -9.38% | max response [6] -7.21% and 8.2% | max response [10] -15.6% | Potency [11] | efficacy [7] -38.7%

Cc1ccc2c(n1)Oc1ccc(C(C)C(=O)OCC(=O)N(C)C)cc1C2 (configuration not stated)
inactive: max response [6] 42.6% and 2.17% | efficacy [7] -14% and -11.2%

Oc1cc(Cl)ccc1Oc1ccc(Cl)cc1Cl
8.79%: parasite growth remaining, % of DMSO control (lower = more inhibition) [16]
6.59%: parasite growth, % of DMSO control [15]
0.738%: remaining parasite growth % (stronger effect = lower value) [12]
1.17%: remaining proliferation (% of control), lower = more inhibition [14]
5.41%: growth, % of control [18]
20.6%: parasite growth, % of control (lower = inhibition) [17]
2.03%: activity, percent of control [13]
inactive: Potency [8] | max response [9] -9.95% | efficacy [7] -133%

Cc1cc2c(C(C)C)c(O)c(O)c(C=O)c2c(O)c1-c1c(C)cc2c(C(C)C)c(O)c(O)c(C=O)c2c1O
inactive: outcome [2] | Potency [8] | max response [6] 0.673% | efficacy [7] 104%

CC(C)=CCOc1c2occc2cc2ccc(=O)oc12
inactive: outcome [1] | outcome [2] | outcome [3] | outcome [4] | outcome [5] | max response [6] -4.41% and 18.6% | efficacy [7] 19.5%

O=[N+]([O-])c1cc([As](=O)(O)O)ccc1O
inactive: efficacy [7] -13%
active: Potency [6] 3.98 µM

COc1ccc(Cc2nccc3cc(OC)c(OC)cc23)cc1OC
inactive: outcome [3] | max response [6] 8.87% and -8.15% | efficacy [7] 13%

O=c1[nH]c2ccccc2n1CCCN1CCC(n2c(=O)[nH]c3cc(Cl)ccc32)CC1
14%: growth, % of control [18]
inactive: outcome [1] | outcome [2] | outcome [3] | outcome [4] | outcome [5] | max response [6] -7.84% and 21.7% | efficacy [7] 125%
31.2%: parasite growth, % of control (lower = inhibition) [17]
52.4%: parasite growth remaining, % of DMSO control (lower = more inhibition) [16]
26.8%: parasite growth, % of DMSO control [15]

NN=C(N)N
inactive: outcome [1] | outcome [2] | outcome [3] | outcome [4] | outcome [5] | max response [6] 9.75% and 23.5% | efficacy [7] -37.7%

Cc1cccc(C)c1NC(=O)CN1CCCC1=O
inactive: outcome [1] | outcome [2] | outcome [3] | outcome [4] | outcome [5] | max response [6] 12.6% | efficacy [7] -15.1%
89.5%: growth, % of control [18]
99.6%: parasite growth remaining, % of DMSO control (lower = more inhibition) [16]
101%: parasite growth, % of DMSO control [15]
129%: parasite growth, % of control (lower = inhibition) [17]

FC(F)(F)c1cccc(C2=CCN(CCc3ccc4ccccc4c3)CC2)c1
inactive: max response [6] 11.8% | efficacy [7] -24.5%

CC(=O)[C@H]1CC[C@H]2[C@@H]3CC[C@H]4C[C@H](O)CC[C@]4(C)[C@H]3C(=O)C[C@]12C
inactive: outcome [1] | outcome [2] | outcome [3] | outcome [4] | outcome [5] | max response [6] -4.24% and 9.55% | efficacy [7] -24.6%

Cc1ncc(CNC(=O)N(CCCl)N=O)c(N)n1
inactive: outcome [1] | outcome [2] | outcome [3] | outcome [4] | outcome [5] | max response [6] -1.52% and 11.3% | efficacy [7] 16.2%

CCOP(=S)(OCC)Oc1cc(C)nc(C(C)C)n1
inactive: Potency [8] | Potency [19] | max response [9] 0.528% and 11.7% | max response [6] 18.9% | max response [10] 0.702% and -4.39% | Potency [11] | efficacy [7] 13.4%

OCCOc1ccccc1
inactive: Potency [8] | Potency [19] | max response [9] -0.196% and 2.04% and -9.12% | max response [6] 3.27% and 3.36% | max response [10] -3.53% and -2.57% and -13.5% | Potency [11] | efficacy [7] -12.5%

Oc1ccc(Cl)cc1Cc1ccccc1
inactive: Potency [8] | Potency [19] | max response [9] 1.75% and 7.8% | max response [6] -3.88% and -14.6% | max response [10] -10.2% and -5.38% | Potency [11] | efficacy [7] -105%

Fc1ccc(C(OCCN2CCN(CCCc3ccccc3)CC2)c2ccc(F)cc2)cc1
inactive: outcome [1] | outcome [2] | outcome [3] | outcome [4] | outcome [5] | efficacy [7] -187%
10.9%: parasite growth, % of control (lower = inhibition) [17]
5.99%: parasite growth, % of DMSO control [15]
9.78%: parasite growth remaining, % of DMSO control (lower = more inhibition) [16]
86.1%: growth, % of control [18]

O=C(O)c1ccc2[nH]cc(CCCCN3CC=C(c4ccccc4)CC3)c2c1
inactive: max response [6] -6.11% | efficacy [7] 28%
